Records with an inconclusive call do not appear. Active and inactive are the calls of the source. Rule for the calls, unless noted: active = hit-call score of the fitted dose curve at least 0.9, where 1 is the maximum; inconclusive = response in the unintended direction; inactive = score below 0.9.
What was measured:
[1] = molecular target: Estrogen receptor beta (Homo sapiens) (UniProt Q92731); test: OT_ER_ERbERb_1440: Odyssey Thera (OT) 24-hour HEK293T Protein-Complementation Assay for Estrogen Receptor-beta/-beta Homodimer (AID 2283380);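 note: fluorescence gain from ER beta LBD homodimer complementation read by laser scanning cytometry; scored as signal increase over DMSO baseline for both agonists and antagonists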
Procedure, shortened: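 Fluorescence increase, nuclear for agonists or whole-cell for antagonists, relative to DMSO vehicle, quantified by laser scanning cytometer after fixation and Draq5 staining. Readout from 24 h treatment of HEK293T cells carrying complementation-paired ER beta LBD (aa 310-547).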

[2] = molecular target: Bile acid receptor (Homo sapiens) (UniProt Q96RI1); test: OT_FXR_FXRSRC1_1440: Odyssey Thera (OT) 24-hour HEK293T Protein-Complementation Assay for Farnesoid X receptor/SRC-1 Co-activator (AID 2283384)
Procedure, shortened: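 Single endpoint, analysed for increased fluorescence against DMSO controls. HEK293T cells carrying FXR and SRC-1 linked to complementary reporter halves were exposed to chemicals for 24 h before reading.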

[3] = molecular target: Retinoic acid receptor RXR-alpha (Homo sapiens) (UniProt P19793); test: OT_NURR1_NURR1RXRa_0480: Odyssey Thera (OT) 8-hour HEK293T Protein Complementation Assay for Nurr1/retinoid X receptor (RXR) (AID 2283385)
Procedure, shortened: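 Gain in fluorescent complementation signal over DMSO, measured 8 hours after chemical dosing of human kidney HEK293T cells, indicated enhanced Nurr1–RXRα association.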

[4] = CEETOX_H295R_11DCORT: CeeTox H295R High-throughput Steroidogenesis Assay for 11-Deoxycortisol (11DCORT) (AID 2283432; active = hit-call score of the fitted dose curve at least 0.9, where 1 is the maximum; inactive = score below 0.9;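 for AC50: 11-deoxycortisol secreted into the medium measured by LC-MS/MS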); conditions: actives raise or lower the signal
Procedure, shortened: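 H295R cells; 10 uM forskolin prestim 48 h; compound in 0.1% DMSO 48 h; media extracted with MTBE; 11-deoxycortisol by LC-MS/MS, 7-point standard curve; gain/loss vs DMSO baseline; viability by MTT in same wells.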

[5] = CEETOX_H295R_OHPREG: CeeTox H295R High-throughput Steroidogenesis Assay for OH-Pregnenolone (OHPREG) (AID 2283434; active = hit-call score of the fitted dose curve at least 0.9, where 1 is the maximum; inactive = score below 0.9); conditions: actives raise or lower the signal
Procedure, shortened: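 Secreted 17alpha-hydroxypregnenolone measured by HPLC-MS/MS after liquid-liquid extraction. Human adrenal H295R cells received 48 h forskolin (10 uM) stimulation before 48 h chemical exposure at 0.1% final DMSO; MTT viability in same wells; bidirectional fit against DMSO.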

[6] = CEETOX_H295R_OHPROG: CeeTox H295R High-throughput Steroidogenesis Assay for OH-Progesterone (OHPROG) (AID 2283435; active = hit-call score of the fitted dose curve at least 0.9, where 1 is the maximum; inactive = score below 0.9;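 for AC50: 17alpha-hydroxyprogesterone secreted into medium measured by HPLC-MS/MS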); conditions: actives raise or lower the signal
Procedure, shortened: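 Human adrenocortical H295R cells, passage 10 or lower, were treated with chemical for 48 h after forskolin priming, and hormone output in the medium was quantified by LC-MS/MS.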

[7] = CEETOX_H295R_CORTIC: CeeTox H295R High-throughput Steroidogenesis Assay for Corticosterone (CORTIC) (AID 2283437; active = hit-call score of the fitted dose curve at least 0.9, where 1 is the maximum; inactive = score below 0.9); conditions: actives raise or lower the signal
Procedure, shortened: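 Medium corticosterone was quantified by tandem mass spectrometry following 48 hours of chemical exposure (0.1% DMSO) in human H295R cells previously stimulated 48 hours with 10 uM forskolin. Viability checked by MTT; chemicals diluted and retested when viability fell below 70%.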

[8] = CEETOX_H295R_CORTISOL: CeeTox H295R High-throughput Steroidogenesis Assay for Cortisol (AID 2283438; active = hit-call score of the fitted dose curve at least 0.9, where 1 is the maximum; inactive = score below 0.9;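 note: cortisol secreted into medium quantified by LC-MS/MS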); conditions: actives raise or lower the signal
Procedure, shortened: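 Steroidogenesis in H295R, per modified OECD 456: 48 h forskolin (10 uM), then 48 h exposure, 0.1% DMSO. Cortisol by extraction and tandem MS; viability by MTT (570/650 nm); cytotoxic chemicals diluted and re-tested.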

[9] = CEETOX_H295R_DOC: CeeTox H295R High-throughput Steroidogenesis Assay for DOC (AID 2283439; active = hit-call score of the fitted dose curve at least 0.9, where 1 is the maximum; inactive = score below 0.9); conditions: actives raise or lower the signal
Procedure, shortened: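 H295R, fsk 10 uM ×48 h pre, cmpd ×48 h (0.1% DMSO). Media → MTBE extr. → LC-MS/MS, DOC. Bidirectional fit vs DMSO; MTT viability same wells, re-test diluted if <70%.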

[10] = CEETOX_H295R_PROG: CeeTox H295R High-throughput Steroidogenesis Assay for Progesterone (PROG) (AID 2283442; active = hit-call score of the fitted dose curve at least 0.9, where 1 is the maximum; inactive = score below 0.9;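 for AC50: human H295R adrenal cells primed with 10 µM forskolin before dosing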); conditions: actives raise or lower the signal
Procedure, shortened: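 Adrenal H295R line, forskolin-stimulated (10 uM, 48 h) before dosing. 48 h exposure, 0.1% DMSO vehicle. Secreted progesterone by reverse-phase HPLC with ESI+ MS/MS quantification; DMSO-normalised bidirectional curve fit.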

[11] = read-out: Tumor necrosis factor receptor superfamily member 6 (Homo sapiens) (UniProt P25445); test: LTEA_HepaRG_FAS: Life Technologies and Expression Analysis (LTEA) Assay for Fas cell surface death receptor (FAS) using HepaRG (AID 2283447; active = hit-call score of the fitted dose curve at least 0.9, where 1 is the maximum; inactive = score below 0.9); conditions: mRNA level, 48 h; actives raise or lower the signal
Procedure, shortened: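 FAS transcript level was measured by TaqMan qRT-PCR against three housekeeping genes after 48 h chemical exposure. Cells were HepaRG, 0.5% DMSO vehicle, with a top concentration of 100 uM and half-log dilutions over eight points, in duplicate.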

[12] = molecular target: Estrogen receptor (Homo sapiens) (UniProt P03372); test: OT_ERa_GFPERaERE_0480: Odyssey Thera (OT) 8-hour HeLa Transcription Induction Assay for Estrogen Receptor (AID 2283381; active = hit-call score of the fitted dose curve at least 0.9, where 1 is the maximum; inactive = score below 0.9)
Procedure, shortened: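 An 8 h HeLa transcription-induction format with a GFP reporter under ERE control, read by fluorescence microscopy; single endpoint fitted positively with DMSO as baseline.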

[13] = molecular target: Estrogen receptor (Homo sapiens) (UniProt P03372); test: OT_ERa_GFPERaERE_0120: Odyssey Thera (OT) 2-hour HeLa Transcription Induction Assay for Estrogen Receptor (AID 2283382)
Procedure, shortened: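 Two-hour compound treatment of HeLa cells preceded microscopy imaging of an inducible fluorescent reporter. Image-based quantification gave one endpoint, analysed for signal increase relative to DMSO controls.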

[14] = molecular target: Bile acid receptor (Homo sapiens) (UniProt Q96RI1); test: OT_FXR_FXRSRC1_0480: Odyssey Thera (OT) 8-hour HEK293T Protein-Complementation Assay for Farnesoid X receptor/SRC-1 Co-activator (AID 2283383)
Procedure, shortened: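 Readings were taken 8 h after dosing HEK293T cells in a split-reporter complementation format pairing FXR with SRC-1. Increased fluorescence relative to DMSO-treated wells defined activity.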

[15] = molecular target: Peroxisome proliferator-activated receptor gamma (Homo sapiens) (UniProt P37231); test: OT_PPARg_PPARgSRC1_0480: Odyssey Thera (OT) 8-hour Protein-Complementation Assay for Peroxisome Proliferator-activated Receptor Gamma / SRC-1 Co-activator (AID 2283387);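 note: nuclear to cytoplasmic split Venus YFP fluorescence ratio reporting PPARg SRC-1 interaction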
Procedure, shortened: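 Read-out: 488 nm N/C fluorescence ratio from complemented Venus YFP fragments, ≥350 cells per image, gain-of-signal fitted against DMSO baseline. Fusions of PPARg/SRC-1 with IFP1/IFP2 expressed transiently in HEK293T; compounds applied 8 h.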

[16] = molecular target: Peroxisome proliferator-activated receptor gamma (Homo sapiens) (UniProt P37231); test: OT_PPARg_PPARgSRC1_1440: Odyssey Thera (OT) 24-hour Protein-Complementation Assay for Peroxisome Proliferator-activated Receptor Gamma/ SRC-1 Co-activator (AID 2283388);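 note: nuclear to cytoplasmic ratio of reconstituted Venus YFP fluorescence in fixed imaged cells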
Procedure, shortened: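 Transient HEK293T, YFP fragments 1-158/159-239 (mutant IFP1/IFP2) fused to PPARg/SRC-1; 24 h dosing; fix 4% formaldehyde, Draq5; Opera imaging 488/635 nm; N/C ratio, gain vs DMSO.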

[17] = CEETOX_H295R_ESTRADIOL: CeeTox H295R High-throughput Steroidogenesis Assay for Estradiol (AID 2283440; active = hit-call score of the fitted dose curve at least 0.9, where 1 is the maximum; inactive = score below 0.9;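 note: estradiol secreted into medium quantified by LC-MS/MS after dansyl derivatisation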); conditions: actives raise or lower the signal
Procedure, shortened: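 Following OECD 456 with minor changes, H295R cells received 10 uM forskolin for 48 h and then test chemical for 48 h. Hormone output was read by HPLC-MS/MS, with cytotoxic concentrations diluted until MTT viability reached ≥70%.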

[18] = CEETOX_H295R_ESTRONE: CeeTox H295R High-throughput Steroidogenesis Assay for Estrone (AID 2283441; active = hit-call score of the fitted dose curve at least 0.9, where 1 is the maximum; inactive = score below 0.9;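 note: estrone secreted into medium measured by LC-MS/MS after dansyl derivatization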); conditions: actives raise or lower the signal
Procedure, shortened: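 Forskolin-stimulated H295R cells are treated 48 h with chemical, and estrone in the medium is measured by LC-MS/MS. Activity is fitted in both directions relative to DMSO controls, with chemicals diluted until MTT viability reaches at least 70%.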

Measured: AC50

Estrogen receptor beta (Homo sapiens), sequence (Q92731 whole entry, looked up, the tested form may be a part): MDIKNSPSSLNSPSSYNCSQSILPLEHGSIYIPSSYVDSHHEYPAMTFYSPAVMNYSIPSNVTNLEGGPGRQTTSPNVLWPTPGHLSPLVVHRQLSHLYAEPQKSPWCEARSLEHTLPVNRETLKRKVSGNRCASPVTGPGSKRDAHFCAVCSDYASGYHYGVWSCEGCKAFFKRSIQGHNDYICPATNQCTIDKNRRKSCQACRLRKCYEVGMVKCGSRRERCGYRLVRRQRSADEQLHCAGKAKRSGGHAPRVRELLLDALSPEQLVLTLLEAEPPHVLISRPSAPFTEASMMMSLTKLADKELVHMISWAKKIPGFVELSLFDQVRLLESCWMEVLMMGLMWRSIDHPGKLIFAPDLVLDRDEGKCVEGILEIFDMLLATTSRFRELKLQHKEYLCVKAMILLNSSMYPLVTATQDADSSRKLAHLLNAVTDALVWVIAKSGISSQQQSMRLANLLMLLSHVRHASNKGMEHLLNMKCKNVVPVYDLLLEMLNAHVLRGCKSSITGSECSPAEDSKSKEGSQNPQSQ
Peroxisome proliferator-activated receptor gamma (Homo sapiens), sequence (P37231 whole entry, looked up, the tested form may be a part): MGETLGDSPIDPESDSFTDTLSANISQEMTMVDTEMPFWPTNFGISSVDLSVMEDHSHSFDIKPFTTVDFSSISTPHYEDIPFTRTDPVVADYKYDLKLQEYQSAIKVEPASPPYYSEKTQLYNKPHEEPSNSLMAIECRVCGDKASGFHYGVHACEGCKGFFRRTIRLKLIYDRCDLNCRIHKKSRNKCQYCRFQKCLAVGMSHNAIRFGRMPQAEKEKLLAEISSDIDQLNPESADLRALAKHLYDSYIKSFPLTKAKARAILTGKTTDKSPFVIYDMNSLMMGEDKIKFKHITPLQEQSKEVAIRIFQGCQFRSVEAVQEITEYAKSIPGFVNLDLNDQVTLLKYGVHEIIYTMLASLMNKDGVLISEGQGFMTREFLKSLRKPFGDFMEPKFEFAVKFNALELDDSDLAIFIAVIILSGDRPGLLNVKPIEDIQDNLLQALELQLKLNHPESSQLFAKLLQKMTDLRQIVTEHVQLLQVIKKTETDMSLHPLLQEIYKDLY
Estrogen receptor (Homo sapiens), sequence (P03372 whole entry, looked up): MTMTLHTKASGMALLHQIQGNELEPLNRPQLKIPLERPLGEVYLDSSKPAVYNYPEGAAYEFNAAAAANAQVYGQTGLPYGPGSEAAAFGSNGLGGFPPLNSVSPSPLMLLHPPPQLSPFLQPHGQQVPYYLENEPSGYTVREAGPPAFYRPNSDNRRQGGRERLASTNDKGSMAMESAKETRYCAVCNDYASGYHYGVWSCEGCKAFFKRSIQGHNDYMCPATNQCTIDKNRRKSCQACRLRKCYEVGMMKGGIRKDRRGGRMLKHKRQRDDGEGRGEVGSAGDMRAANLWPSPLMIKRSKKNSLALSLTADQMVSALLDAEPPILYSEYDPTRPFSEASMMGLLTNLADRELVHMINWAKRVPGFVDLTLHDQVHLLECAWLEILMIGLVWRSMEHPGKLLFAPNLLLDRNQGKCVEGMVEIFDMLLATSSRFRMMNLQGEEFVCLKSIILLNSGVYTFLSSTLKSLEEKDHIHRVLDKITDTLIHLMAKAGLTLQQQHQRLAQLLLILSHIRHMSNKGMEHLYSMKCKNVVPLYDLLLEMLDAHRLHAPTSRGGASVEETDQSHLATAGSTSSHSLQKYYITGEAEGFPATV
Bile acid receptor (Homo sapiens), sequence (Q96RI1 whole entry, looked up): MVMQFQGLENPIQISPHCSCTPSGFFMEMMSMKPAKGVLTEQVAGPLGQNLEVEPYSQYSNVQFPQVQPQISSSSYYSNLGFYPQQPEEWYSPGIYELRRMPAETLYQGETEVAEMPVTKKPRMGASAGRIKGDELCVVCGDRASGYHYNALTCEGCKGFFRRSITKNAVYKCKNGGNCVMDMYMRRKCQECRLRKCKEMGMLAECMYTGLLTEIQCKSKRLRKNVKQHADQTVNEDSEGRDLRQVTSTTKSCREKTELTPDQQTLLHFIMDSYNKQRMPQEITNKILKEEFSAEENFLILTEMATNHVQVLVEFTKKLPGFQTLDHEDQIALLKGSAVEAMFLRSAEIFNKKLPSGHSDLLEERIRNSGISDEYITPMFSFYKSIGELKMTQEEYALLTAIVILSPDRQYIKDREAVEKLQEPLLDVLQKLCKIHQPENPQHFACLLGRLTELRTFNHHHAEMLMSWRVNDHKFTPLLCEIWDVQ
Retinoic acid receptor RXR-alpha (Homo sapiens), sequence (P19793 whole entry, looked up): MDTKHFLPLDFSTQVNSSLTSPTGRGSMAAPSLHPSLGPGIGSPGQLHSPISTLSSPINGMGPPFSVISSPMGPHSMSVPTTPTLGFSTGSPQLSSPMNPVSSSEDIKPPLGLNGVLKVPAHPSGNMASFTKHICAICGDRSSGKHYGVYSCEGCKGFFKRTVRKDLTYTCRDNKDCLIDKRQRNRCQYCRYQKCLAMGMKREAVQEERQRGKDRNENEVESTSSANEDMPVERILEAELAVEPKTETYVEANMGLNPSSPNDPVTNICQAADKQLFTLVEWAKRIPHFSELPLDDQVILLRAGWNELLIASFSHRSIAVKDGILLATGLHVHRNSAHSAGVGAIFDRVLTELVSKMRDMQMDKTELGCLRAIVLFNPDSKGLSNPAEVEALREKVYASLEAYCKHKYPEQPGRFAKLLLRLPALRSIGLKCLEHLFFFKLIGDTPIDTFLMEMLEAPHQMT

O=C(O)c1ccc([N+](=O)[O-])cc1
not listed: [12] | [13] | [14] | [15] | [16] | [17] | [18]
inactive: all other assays above

OCCOCCOCCOCCO
inactive: [1] | [12] | [13] | [3]

c1ccc(CCCc2ccccn2)cc1
active: [14] 50 µM | [10] 50 µM
not listed: [4] | [7] | [8] | [9] | [11]
inactive: all other assays above

NC(=O)Nc1ccc(Cl)cc1
active: [7] 27.6 µM
not listed: [2] | [3] | [11] | [14]
inactive: all other assays above

COc1c(Cl)c(Cl)c(Cl)c(Cl)c1Cl
inactive: [1] | [14] | [3]

Cc1ccc(S)cc1
inactive: [1] | [12] | [13] | [15] | [16]
active: [3] 79.4 µM

CCCCCCCCCCN
active: [3] 59.8 µM
inactive: [1]

NCCCN1CCOCC1
inactive: [1] | [12] | [13] | [14] | [3] | [15] | [16]

CCCCc1ccc(N)cc1
inactive: [1] | [12] | [13] | [15] | [16]

CCCCCCCCCCCCCC(=O)O
active: [2] 81.8 µM
inactive: [1] | [12] | [13] | [14] | [15] | [16]

CCN(CC)c1ccc2c(-c3ccccc3C(=O)O)c3ccc(=[N+](CC)CC)cc-3oc2c1
inactive: [12] | [13]
active: [1] 12.2 µM | [14] 35.2 µM | [2] 38.9 µM | [3] 12.7 µM | [15] 12.2 µM | [16] 12 µM

CC(C)(N)CO
inactive: [1] | [12] | [13] | [2] | [15] | [16]

BrC1CCC(Br)C(Br)CCC(Br)C(Br)CCC1Br (stereo not given)
inactive: [1] | [12] | [13] | [3] | [15] | [16]
active: [14] 18.2 µM | [2] 17.4 µM

CC(=O)OCCOC(C)=O
inactive: [1] | [12] | [13] | [15] | [16]

CC(C)(C#N)c1cc(Cn2cncn2)cc(C(C)(C)C#N)c1
inactive: [1] | [14] | [15] | [16]

CCCCCCCCC=O
inactive: [1] | [12] | [13] | [2] | [3] | [15] | [16]

CCCC/C=C\CCCCCCCCCC=O
inactive: [1] | [14] | [3] | [15] | [16]

O=Nc1ccc(Nc2ccccc2)cc1
inactive: [1] | [14] | [15] | [16]
active: [12] 72.3 µM | [13] 28.2 µM | [3] 0.707 µM

C=C(C)C(=O)O
inactive: [1] | [12] | [13] | [3] | [15] | [16]

O=C1c2ccccc2C(=O)N1SC1CCCCC1
active: [13] 36.3 µM
inactive: [1] | [12]

CCCCCCCCCC=O
inactive: [1] | [12] | [13] | [3] | [15] | [16]

CCC/C=C/C=O
inactive: [1] | [12] | [13] | [15] | [16]

CC(C)c1cccc(O)c1
active: [1] 33.5 µM | [6] 39 µM
not listed: [2] | [11] | [14]
inactive: all other assays above

CC1COc2ccccc2N1C(=O)C(Cl)Cl (stereo not given)
active: [4] 25.2 µM | [5] 3.66 µM | [7] 9.46 µM | [8] 32.3 µM | [9] 10.4 µM
not listed: [2] | [6] | [11] | [14]
inactive: all other assays above

OCCN1CCNCC1
inactive: [1] | [12] | [13] | [14] | [2] | [3] | [15] | [16]

CCCCOCCOCCOCCOCCO
inactive: [1] | [12] | [13] | [3] | [15] | [16]

CCCCCCCCC
inactive: [1] | [12] | [13] | [15] | [16]

— PubChem BioAssay (EPA / NIEHS)
